Most compounds without a hit are left out; they make up all but 10% or so of the library.
SW480 rerep: inducers of DNA re-replication in SW480 colon cancer cells; SW480 DNA re-replication, Hoechst DNA content imaging, 48 h; Potency, µM (titrated, usually from 46.1 µM), inactives show at the top dose re-replication activation, usual class: activators; 340,000 tested, 1.8% active; AID 624297; further: % of control where 0% means no effect; nearly all actives have a fitted effect of over 55% in size
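DNA re-replication was detected as more nuclei of elevated Hoechst intensity after 48 hr exposure to compound (23 nL pinned per well of 250 cells).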
VP16 counter: Gal4-VP16 reporter inhibition counter-screen | Drosophila S2 Gal4-VP16 UAS-luciferase, luminescence, 20 h | Potency, µM (doses to about 53.6 µM), for inactives: at the highest dose activity, negative = inhibition, actives largely listed as inhibitors | 310,000 tested, 3.5% active | AID 2546;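 further: Gal4-VP16 expression switched on by copper sulfate through the metallothionein promoter; on the % scale 0 is the no-effect control and ±100 the full control effect; nearly all actives have a fitted effect of over 50% in size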
ELG1 DNA repair: ELG1-dependent DNA repair inhibition | HEK293T ELG1-luciferase reporter, luminescence, 16 h; DNA damage induced by 5-fluorouridine | Potency, µM (series often up to 46.1 µM), for the others: top-dose activity change, negative = inhibition, actives largely listed as inhibitors | 330,000 tested, 2.3% active | AID 504467; further: on the % scale 0 is the no-effect control and ±100 the full control effect; nearly all actives have a fitted effect of over 55% in size
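Step one: seed 2,000 cells per well. Step two: pin-transfer compound or DMSO alongside 5-fluorouridine. Step three: incubate 16 hr, 37 °C, 5% CO2. Step four: add ONE-Glo, wait 30 min, read luminescence.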
MCF10A rereplic: DNA re-replication induction in MCF 10a cells; 350,000 tested, 2.9% active; Potency, µM (top dose mostly 46.1 µM), for inactives: at the highest dose activity, positive = re-replication, usual class: activators; MCF 10A DNA re-replication, Hoechst nuclear intensity, 48 h; further: % of control where 0% means no effect; nearly all actives have a fitted effect of over 50% in size
RORg inh: ROR gamma (mouse) transcription inhibition | Drosophila S2 Gal4-RORgamma UAS-luciferase reporter, 20 h | AID 2551 | Potency, µM (highest dose often 53.6 µM), inactives show top-dose activity change, negative = inhibition, most hits filed as inhibitors | 310,000 tested, 5.4% active | P51450; further: on the % scale 0 is the no-effect control and ±100 the full control effect; nearly all actives have a fitted effect of over 60% in size
Target sequence (P51450 whole entry, looked up, the tested form may be a part): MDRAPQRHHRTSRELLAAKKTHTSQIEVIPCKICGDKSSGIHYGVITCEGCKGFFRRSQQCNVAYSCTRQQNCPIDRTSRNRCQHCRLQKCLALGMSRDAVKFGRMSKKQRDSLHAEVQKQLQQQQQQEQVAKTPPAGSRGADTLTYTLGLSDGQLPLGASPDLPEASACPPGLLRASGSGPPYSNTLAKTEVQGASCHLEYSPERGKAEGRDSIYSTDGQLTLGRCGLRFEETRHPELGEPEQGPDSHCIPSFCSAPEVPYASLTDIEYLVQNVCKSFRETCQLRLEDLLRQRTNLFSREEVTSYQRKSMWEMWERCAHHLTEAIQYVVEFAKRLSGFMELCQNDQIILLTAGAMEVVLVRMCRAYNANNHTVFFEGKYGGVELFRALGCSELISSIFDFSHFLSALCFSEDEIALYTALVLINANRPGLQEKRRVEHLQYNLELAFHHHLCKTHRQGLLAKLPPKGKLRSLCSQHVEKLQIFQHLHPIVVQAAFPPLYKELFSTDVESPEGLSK
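Using a luciferase readout, inhibitors were identified by reduced reporter activity in Drosophila cells coexpressing a copper-inducible Gal4–ROR gamma fusion and UAS-driven Photinus luciferase, incubated 20 hr after 700 uM copper sulfate.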
* hit, by the source's call; ? = inconclusive; / = no result shown; [ ] = dose if it differs, or a comment. The call rests on the fitted dose curve; in most records, active means well fitted curve in the direction sought with a large enough effect; inconclusive means small, poorly fitted or top-dose-only effect, or another doubt; inactive means no such curve, though single readings can be large; an effect the other way counts as inactive or inconclusive. Potency means the concentration at half of the fitted maximal effect.

SMILES	SW480 rerep	VP16 counter	ELG1 DNA repair	MCF10A rereplic	RORg inh
CC1(C)Cc2cccc(OCC(=O)Nc3ccccc3F)c2O1	-2%	/	?	21%	/
CN(C)c1ccc(-c2nc3cc(N)ccc3o2)cc1	?	7.1µM*	?	?	7.9µM*
O=C(O)CCC(=O)N1CCC(n2nnc3cc(C(F)(F)F)ccc32)CC1	-9%	2%	0%	-1%	27%
O=C(Cn1cnc2c(nnn2Cc2ccc(F)cc2)c1=O)Nc1ccc2c(c1)OCCO2	?	-4%	8%	16µM*	-23%
c1ccc2c(CCNc3ncnc4nc[nH]c34)cccc2c1	15%	?	23µM*	?	?
CC1CC(C)CN(CCCSc2ccccc2)C1 (centres undefined)	5%	-28%	?	27%	-6%
Cc1ccc(N/C=C/C(=O)c2ccc(C)cc2)cc1	1%	-1%	?	9%	2%
c1ccc(CCNc2ccccn2)nc1	-4%	/	/	0%	/
Cc1ccc(NC(=S)N2CCCCC2CO)cc1C (centres undefined)	-6%	?	?	0%	7.9µM*
Cc1ccc(C)c(C(=O)CN2C(=O)c3ccccc3C2=O)c1	-13%	-12%	?	4%	-2%
O=C(Nc1cccc(S(=O)(=O)N2CCCC2)c1)c1ccc(Cl)nc1	18µM*	/	9.2µM*	?	/
O=C(NCc1ccccc1)C(c1ccc(Cl)cc1)N(C(=O)c1csnn1)C1CC1 (centres undefined)	29%	-3%	-7%	0%	9%
FC(F)Oc1ccc(/C=N/N2CCCCC2)c(OC(F)F)c1	/	5%	12%	/	?
CCOC(=O)c1cc(-c2ccccc2)n(CC(=O)O)c1C	-8%	-2%	0%	2%	?
O=C(Nc1ccc(OC(F)(F)F)cc1)Nc1cccc([N+](=O)[O-])c1	?	6.3µM*	?	12µM*	?
Cc1cccc(C(=O)N/N=C/c2ccccn2)c1	-6%	14µM*	?	13%	6.3µM*
Cc1ccccc1C(=O)Nc1cc(S(=O)(=O)N2CCCCC2)ccc1N1CCN(C)CC1	13%	-3%	9%	-13%	7%
O=C(COC(=O)c1ccc2ccccc2n1)Nc1ccccc1Br	6%	/	?	-3%	/
Cc1cccc(NC(=O)C(=O)NNC(=O)c2ccc(C(C)(C)C)cc2)c1	?	10µM*	3%	?	?
O=C(c1cc(-c2ccccc2)nc2ccccc12)N1CCN(c2ccccc2O)CC1	17%	-15%	13µM*	12%	?
COc1ccc(C2=CC(=O)N(Nc3ccccc3)C2=O)cc1	4.1µM*	11µM*	?	?	?
O=C(Nc1ccc(N2CCN(C(=O)c3ccco3)CC2)cc1)c1ccccc1	4%	-8%	?	2%	27%
CCC(=O)NC(=S)Nc1ccc(NC(=O)COc2ccc(Cl)c(C)c2)cc1	4%	-12%	-27%	2%	4%[10 µM]
C=CCNC(=S)NNC(=O)C(CC(C)C)CC(C)O (centres undefined)	-1%	-6%	8%	-2%	-20%
COc1cccc(NC(=O)c2oc3ccccc3c2NC(=O)c2ccc3c(c2)OCO3)c1	-2%	6%	?	-9%	41%
SMILES	SW480 rerep	VP16 counter	ELG1 DNA repair	MCF10A rereplic	RORg inh
COc1ccc(NS(=O)(=O)c2cccc(NC(=O)c3ccc(S(=O)(=O)N4CCCCCC4)cc3)c2)cc1	-3%	3.2µM*	?	?	-52%
O=C1/C(=C/c2ccccc2)CN(C(=O)CCN2CCOCC2)C/C1=C\c1ccccc1	?	/	/	2.3µM*	/
CCN(CC)CCn1c(=S)[nH]c2ccccc2c1=O	-9%	6%	0%	1%	-35%
Cc1ccc2nsnc2c1NC(=O)c1ccc([N+](=O)[O-])o1	2%	-1%	?	21µM*	?
Cc1ccc(-c2noc(CNC(=O)COc3ccccc3C)n2)cc1	-9%	/	-7%	17%	/
CC(C)Cn1c(-c2nn(C)cc2Cl)n[nH]c1=S	-10%	?	-13%	0%	11µM*
CSc1nc(N(C)NC(=O)c2ccccc2)c2ccccc2n1	?	-1%[0.365 µM]	8%	1.6µM*	1%
